Screening data deposited in PubChem BioAssay by several laboratories.
Mtb BioA inh = BioA (M. tuberculosis) enzyme inhibition. purified M. tuberculosis BioA enzyme, plate reader. inhibition, % at 9.99 µM. hit rate 0.096% among 360,000; in the data active = inhibition above about 40%; inconclusive = no clear call, values can overlap the other calls
PriA SSB inh = K. pneumoniae PriA-SSBct interaction inhibition. inhibition, % at 33 µM. AID 1272365. hit rate 0.6% among 430,000. AlphaScreen SSBct-PriA binding, biotinylated peptide; in the data active = inhibition mostly above about 37%, no sharp cut-off; inactive = mostly below about 20%;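 note: plate controls were negative control peptide for no effect and reference peptide for full effect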
PrP 5UTR inh = suppresses PrP 5' UTR mRNA reporter expression; hit rate 0.35% among 340,000; cell-based PrP 5' UTR mRNA reporter, plate reader; inhibition, % (no concentration beside the values); in the data active = inhibition above about 52%; note: 0 = median of the neutral control wells
FadD28 FP inh = M. tuberculosis FadD28 bisubstrate binding inhibition | inhibition, % at 12.5 µM | FadD28 bisubstrate probe binding, fluorescence polarization | AID 588549 | hit rate 0.22% among 360,000; in the data active = inhibition above about 8.5%, passing the limit was not always enough; inconclusive = no clear call, values can overlap the other calls
TcdB inh = blocks C. difficile toxin B glycohydrolase activity; TcdB glycohydrolase enzymatic assay, plate reader; inhibition, % at 9.99 µM; P18177; AID 652162; hit rate 0.24% among 350,000; in the data active = inhibition above about 10%
Mtb hypoxia inh = reduces hypoxia-regulated biosensor signal in M. tuberculosis; M. tuberculosis hypoxia-regulated fluorescent reporter, fluorescence; fluorescence inhibition, % (no concentration beside the values); hit rate 0.1% among 300,000; in the data active = fluorescence inhibition mostly above about 23%, no sharp cut-off; inactive = mostly below about 17%
* marks the source's active call; other numbers are inactive results; ? = inconclusive; . = not tested or not shown; ! = not confirmed by another sample. Most compounds without a hit are left out; they make up all but 1% or so of the library.

SMILES | Mtb BioA inh | PriA SSB inh | PrP 5UTR inh | FadD28 FP inh | TcdB inh | Mtb hypoxia inh
CC(NCC(O)COCc1cccs1)C1CC2CCC1C2 (stereo unspecified) | 0 | -2 | -18 | -3 | . | 9
COC(=O)c1[nH]c2ccc(C)cc2c1NS(=O)(=O)c1ccc(OC)cc1OC | . | 57* | . | . | . | .
COCc1cn(CC[C@@H]2CC[C@H](NC(=O)Nc3ccc(C(F)(F)F)cc3)[C@@H](CO)O2)nn1 | 0 | . | . | . | 0 | .
O=C(CCCS(=O)(=O)c1ccc(Cl)cc1)Nc1nc(-c2cccnc2)cs1 | . | -6 | . | . | . | .
COc1cc(C=NNC(=O)c2c(C)nc3ccc(Cl)cn23)cc(OC)c1OC | . | -4 | . | . | . | .
O=C(CSc1ccc(-c2ccccn2)nn1)Nc1ccccc1C(F)(F)F | . | 69* | . | . | . | .
CN(CC(=O)Nc1ccc(OC(F)(F)F)cc1)C(=O)c1ccc(N2CCCC2=O)cc1 | 2 | -6 | -19 | 0 | 0 | 30*
CN(CCc1ccccn1)C(=O)CCC1CCCN(C(=O)c2cscn2)C1 (stereo unspecified) | . | -8 | -14 | 1 | 0 | 16
CCNC(=S)NNC(=O)c1ccccn1 | -1 | 92* | -25 | -1 | . | -4
COc1cc2c3cc1Oc1cc(ccc1O)C[C@@H]1c4c(cc(OC)c(O)c4Oc4ccc(cc4)C[C@H]3N(C)CC2)CCN1C | 1 | 9 | -4 | -2 | -9 | .
COCCN1CCCc2ccc(NS(=O)(=O)c3c(C)c(C)c(C)c(C)c3C)cc21 | . | 38* | . | . | . | .
Cc1ccc(/C=C(\C#N)C(=O)Nc2ccccn2)o1 | 0 | 1 | -97 | -2 | 17* | 5
S=C(NCc1ccco1)Nc1ccc(Br)cn1 | -1 | -1 | -13 | -5 | -1 | 15
NS(=O)(=O)c1ccc(Nc2ccc3cc(S(=O)(=O)N4CCCCC4)ccc3n2)cc1 | 9 | -15 | -10 | -10 | -10 | 1
O=C1ON=C(c2ccc(Cl)c([N+](=O)[O-])c2)/C1=C/c1cccc([N+](=O)[O-])c1O | 1 | -3 | -14 | -2 | 0 | 11
Cn1ccc(C(=O)Nc2nnc(-c3ccno3)o2)n1 | . | 16 | . | . | . | .
Cn1c(-c2ccc(Cl)cc2)cnc1N | . | 54* | -19 | -2 | . | 9
c1ccc(CNc2nc(-c3cccs3)nc3ccccc23)cc1 | . | -40 | -31 | -8 | 1 | -7
C[C@H]1CN([C@@H](C)CO)S(=O)(=O)c2ccc(C#Cc3ccncc3)cc2O[C@H]1CN(C)C(=O)C1CC1 | -1 | . | . | . | 5 | .
C=CCN1C(=O)CN=C1Nc1cccc(C)c1 | -2 | -16 | -21 | -2 | . | .
O=C(NNC(=S)Nc1ccc(Cl)c(Cl)c1)c1ccccn1 | . | 92* | 11 | -2 | 1 | 4
CNC(=S)N(CCc1c(C)[nH]c2ccc(C)cc12)Cc1cccs1 | . | 14 | -1 | -4 | 1 | 3
Fc1ccc(-c2nc3ccc(Br)cn3c2Cc2ccccc2)cc1 | -1 | . | . | -2 | 13* | .
COc1ccc(S(=O)(=O)Cc2ccc(C(=O)NCCc3ccc(S(N)(=O)=O)cc3)o2)cc1 | 3 | -7 | 3 | 0 | -6 | .
COc1cccc(-c2cnc(C(O)c3ccc(Cl)c(Cl)c3)[nH]2)c1 (stereo unspecified) | 0 | . | . | -5 | 0 | .
SMILES | Mtb BioA inh | PriA SSB inh | PrP 5UTR inh | FadD28 FP inh | TcdB inh | Mtb hypoxia inh
COc1cc2c(c(OC)c1O)C(=O)CO2 | -1 | -12 | -24 | -4 | -4 | 6
O=C(Nc1ccc(O)cc1)/C(=C/c1ccco1)NC(=O)c1ccccc1 | . | -5 | -36 | 0 | 18* | 2
Cn1nc(CN(Cc2ccco2)C(=O)N2CCN(S(C)(=O)=O)C2=O)c2c1CCC2 | . | 84* | . | . | . | .
COC(=O)[C@@H]1C[C@H]2CC[C@H](O)C[C@H]2N1Cc1ccc(C(C)(C)C)cc1 | 1 | 101* | -12 | 0 | -1 | .
COc1ccc(N2CC(C(=O)Nc3nnc(-c4ccnn4C)o3)CC2=O)cc1 (stereo unspecified) | . | 71* | . | . | . | .
Cc1cc(C(=O)Nc2nc(-c3ccccn3)cs2)c(C)o1 | . | 82* | . | . | . | .
O=C(NCC(c1cccs1)N1CCc2ccccc21)c1ccccc1[N+](=O)[O-] (stereo unspecified) | . | 46* | . | . | . | .
CSc1ncc(-c2ccc(C)cc2)n1-c1ccccc1C | . | 58* | . | . | . | .
O=C(CNC(=O)c1ccccc1F)c1ccccc1 | -1 | -14 | -42 | -1 | 0 | 3
CCN1CCN(Cc2ccc(NC(=O)c3cc(NC(=O)c4cc(-c5ccc(OC)cc5)n[nH]4)cc(OC)c3)cc2C(F)(F)F)CC1 | 0 | 38 | -20 | 67* | 2 | -3
CCOc1ccc(N(CC(=O)NCCc2ccccc2)C(=O)CCC(=O)Nc2cc(C)ccn2)cc1 | 4 | 104* | -5 | -2 | -2 | -2
O=C(NCCc1ccc(Cl)cc1)C1CCN(S(=O)(=O)N2CCCC2)CC1 | -2 | -12 | -14 | -3 | . | 5
COC(=O)c1ccc2nc(Nc3nc4ccc(F)cc4s3)sc2c1 | -2 | -3 | 81* | -4 | 1 | 6
C[C@H]1O[C@@H](O[C@H]2[C@@H](O)C[C@H](O[C@H]3[C@@H](O)C[C@H](O[C@H]4CC[C@@]5(C)[C@H](CC[C@@H]6[C@@H]5CC[C@]5(C)[C@@H](C7=CC(=O)OC7)CC[C@]65O)C4)O[C@@H]3C)O[C@@H]2C)C[C@H](O)[C@@H]1O | . | -2 | . | . | . | .
C=CCOc1ccc(C(c2c(C(=O)O)[nH]c3ccccc23)c2c(C(=O)O)[nH]c3ccccc23)cc1 | 3 | 21 | -22 | 40* | 0 | 17
CCc1ccc(OCC(=O)Nc2cccc3c2CCCC3)cc1 | 6 | 51* | -19 | -3 | 0 | 6
COc1ccc(-c2ccc(CCC(=O)O)n2-c2ccccc2OC)cc1 | -2 | 3 | -13 | -1 | -1 | 5
C=CCC(CC(=O)NC(CO)Cc1ccccc1)C(=O)NC(COC(=O)C(CC=C)Cc1ccc(F)cc1)Cc1c[nH]c2ccccc12 (stereo unspecified) | . | . | . | . | . | 36*!
O=C(CN1NC(=C2CC2)C=CC1=O)Nc1nc(-c2ccccn2)cs1 | . | 31 | . | . | . | .
CSC1CC2CCC(C1)N2C(=O)c1ccsc1 (stereo unspecified) | . | 94* | . | . | . | .
COc1ccccc1-n1c(CCC(=O)O)ccc1-c1ccccc1 | 2 | -20 | -8 | -2 | 11* | 3
CCN(CC)C(=S)SC1=C(Cl)CS(=O)(=O)C1 | . | 98* | . | . | . | .
Cc1cc(NC(=O)CCC(=O)N(C2CC2)C(C(=O)NC(C)(C)C)c2ccccc2Cl)no1 (stereo unspecified) | 0 | 10 | -8 | -3 | 1 | 0
COCCn1c(C)cc(C(=O)COC(=O)CCS(=O)(=O)c2ccc(C)cc2)c1C | . | 6 | -17 | -2 | -1 | 8
CCOc1ccc(S(=O)(=O)N2CCN(Cc3ccccc3)CC2)cc1 | -1 | -1 | -15 | 0 | -1 | 2
Oc1ccccc1-c1n[nH]c(-c2ccccn2)n1 | . | 94* | . | . | . | .
